Assay outcomes as filed in PubChem.
A selection: hits, their analogues and other compounds. The true share with any hit is near 6.6%.
Gli-Sufu antag: antagonists of Gli-Sufu signaling. inhibition, % at 5 µM. Sufu-KO-LIGHT fibroblasts, Gli luciferase reporter luminescence. 340,000 compounds, 0.74% hits;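 active = inhibition above about 55%, limit read from the data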
GRIN3A LBD mod: modulators (binders) of human NR3A ligand-binding domain; 340,000 compounds, 2.5% hits; NR3A LBD differential scanning fluorimetry, Tm shift; 0% = protein alone, 100% = glycine-bound protein; Tm shift relative to glycine control, % at 25 µM;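 active = melting temperature shift of at least 10% of the positive control shift, at one fixed dose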
CSC inhib: cancer stem cell inhibition. cancer stem cell-like cells viability, luminescence. inhibition, % at 7.5 µM. 300,000 compounds, 1.1% hits. AID 2717; in the data active = inhibition above about 75%; tested in HMLE shEcad cells
Beta cell apopt: beta cell apoptosis inhibition; 300,000 compounds, 0.8% hits; protection from apoptosis, % (test concentration not listed); INS-1E cytokine-induced death, ATP luminescence, 48 h; percent of positive-control rescue, neutral wells zero; AID 435005;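 active = Every replicate reaches about 75%, or at least half do and their mean reaches it too, limit read from the data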;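 also: higher means more ATP so stronger rescue from cytokine killing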
Mdm2 MdmX PPI: disrupts the human Mdm2-MdmX interaction; inhibition, % at 8 µM; SaOS-2 split-luciferase Mdm2/MdmX complementation, luminescence; O15151+Q00987; 330,000 compounds, 3% hits;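 active = inhibition of at least 50% at 8 µM in the primary screen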
Target sequence (O15151 whole entry, looked up): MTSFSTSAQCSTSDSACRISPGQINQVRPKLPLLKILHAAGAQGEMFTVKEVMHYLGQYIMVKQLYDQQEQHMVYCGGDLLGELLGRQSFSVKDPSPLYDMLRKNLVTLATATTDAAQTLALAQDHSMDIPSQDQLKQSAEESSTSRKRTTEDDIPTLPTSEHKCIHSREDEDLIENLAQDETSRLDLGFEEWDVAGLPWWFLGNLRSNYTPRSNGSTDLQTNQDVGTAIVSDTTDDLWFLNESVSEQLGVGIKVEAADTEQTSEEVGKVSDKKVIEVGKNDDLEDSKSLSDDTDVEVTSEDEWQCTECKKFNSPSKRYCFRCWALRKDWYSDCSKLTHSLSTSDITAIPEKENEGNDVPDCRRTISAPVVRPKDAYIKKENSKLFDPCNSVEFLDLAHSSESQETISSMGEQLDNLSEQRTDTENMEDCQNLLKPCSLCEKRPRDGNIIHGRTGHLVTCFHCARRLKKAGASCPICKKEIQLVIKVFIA
Target sequence (Q00987 whole entry, looked up): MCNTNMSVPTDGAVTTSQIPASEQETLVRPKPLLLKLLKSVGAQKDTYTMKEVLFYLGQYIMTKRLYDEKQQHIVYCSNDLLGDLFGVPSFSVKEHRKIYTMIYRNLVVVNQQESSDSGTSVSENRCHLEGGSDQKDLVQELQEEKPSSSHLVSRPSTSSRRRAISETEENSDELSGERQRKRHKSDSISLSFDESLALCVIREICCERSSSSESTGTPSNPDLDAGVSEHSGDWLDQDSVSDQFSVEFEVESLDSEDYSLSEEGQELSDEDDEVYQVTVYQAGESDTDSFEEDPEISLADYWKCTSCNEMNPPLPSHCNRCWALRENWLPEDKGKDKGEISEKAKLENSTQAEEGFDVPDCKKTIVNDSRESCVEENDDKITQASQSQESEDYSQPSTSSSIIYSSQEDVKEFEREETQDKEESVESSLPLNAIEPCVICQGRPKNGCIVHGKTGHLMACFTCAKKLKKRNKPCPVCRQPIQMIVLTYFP
MPTP block: permeability transition pore inhibition; isolated mouse mitochondria, Ca2+ swelling absorbance, 30 min; inhibition, % at 10 µM; 360,000 compounds, 1.4% hits;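 active = inhibition of 50% or more, scaled per plate between neutral and stimulator controls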
Each line names hits and unclear results; the compound was inactive in the other large screens.

Cc1ccc(/C=C(\C#N)c2nc3ccccc3[nH]2)s1	GRIN3A LBD mod 19
CCOc1ccccc1OCCC(=O)OCC(=O)c1ccc[nH]1	none
COc1cccc(S(=O)(=O)N(C)C[C@@H]2OCc3cnnn3CCCC(=O)N([C@@H](C)CO)C[C@@H]2C)c1	none (no result: Gli-Sufu antag, GRIN3A LBD mod, CSC inhib, Beta cell apopt, Mdm2 MdmX PPI)
Oc1cccc(/C=N/NC(=S)Nc2cccnc2)c1O	Beta cell apopt 87.3 (no result: Mdm2 MdmX PPI)
Cc1cccc(NC(=O)c2cc3c(=O)n4ccccc4nc3n(CC(C)C)c2=N)c1	none
O=C(COc1ccccc1)Nc1ccc2c(c1)Cc1cc(NC(=O)COc3ccccc3)ccc1-2	GRIN3A LBD mod 22.5
Cc1ccc(S(=O)(=O)N2CCN(C(=O)COC(=O)c3ccc(O)cc3)CC2)c(C)c1	none (no result: CSC inhib)
Cc1ccccc1N=Nc1ccc(O)c2ncccc12	CSC inhib 99, Beta cell apopt 99 (no result: Mdm2 MdmX PPI)
Oc1c(Cl)cc(Cl)cc1C1Nc2ccccc2-n2cccc21 (stereo unspecified)	none
N#Cc1ccc(-c2nc3cc(Cl)ccc3c(=O)n2O)cc1	none
Cc1ccc(S(=O)(=O)N2[C@@H](CO)CO[C@H]2CC(=O)c2cccc3ccccc23)cc1	none (no result: Gli-Sufu antag, GRIN3A LBD mod, CSC inhib, Beta cell apopt, Mdm2 MdmX PPI)
CN(C)c1ccc(C(CN)c2c[nH]c3ccccc23)cc1 (stereo unspecified)	none
COc1ccc(/C=N/NS(=O)(=O)c2ccc(F)cc2)cc1COc1cc(F)ccc1[N+](=O)[O-]	GRIN3A LBD mod 10.6
CCn1nc(NC(=O)Cc2ccc(OC)cc2)c2cc3cccc(C)c3nc21	none
COc1ccc(S[C@@H](CCN2CC[C@H](NC(=O)OCc3ccccc3)CCC2=O)c2ccccc2)cc1	CSC inhib 82
CC1(C(=O)NS(=O)(=O)Cc2cccc(Cl)c2)CCN1C(=O)CCc1cccs1 (stereo unspecified)	none (no result: Gli-Sufu antag, GRIN3A LBD mod, CSC inhib, Beta cell apopt, Mdm2 MdmX PPI)
COc1ccc(N2CCN(C(=O)CN(C3CCCCC3)S(C)(=O)=O)CC2)cc1	none
CC1=C(CO)C(=O)OC([C@@H](C)C2CC[C@H]3C4C[C@H]5O[C@]56[C@@H](O)C=CC(=O)[C@]6(C)C4CC[C@]23C)C1 (stereo partly specified)	CSC inhib 99.1, Beta cell apopt 108.6 (no result: Mdm2 MdmX PPI)
COC(=O)c1cc(Br)c(=O)n(-c2ccc(F)cc2)c1	none
CC(C)(C)NC(=O)CN(Cc1ccco1)C(=O)CCC(=O)Nc1nccs1	none
COC(=O)c1ccc(NC(=O)Nc2ccc3c(c2)nc(C)n3C)cc1	GRIN3A LBD mod 25.0
O=C1c2cccc3cccc(c23)C(=O)N1OS(=O)(=O)c1ccc(Cl)cc1	none
CCOC(=O)[C@H]1[C@H]2COc3ccc(Cl)cc3[C@@H]2N2C(=O)CNC(=O)[C@@]12C	none
CCOc1ccc(C(=O)Nc2ccc(-c3nc4ccccc4[nH]3)cc2)cc1[N+](=O)[O-]	GRIN3A LBD mod 211.8
COc1cc(OC)c(OC)cc1/C=C/C(=O)OCC(=O)Nc1c(C)n(C)n(-c2ccccc2)c1=O	none (no result: CSC inhib, Beta cell apopt, Mdm2 MdmX PPI)
N#C/C(=C/c1ccc(CNC(=O)C(=O)Nc2cc(Cl)cc(Cl)c2)o1)C(=O)NCc1cccnc1	GRIN3A LBD mod 11.7
O=[N+]([O-])c1c(NCCCO)cc(Sc2ccc(Cl)cc2)c2nonc12	CSC inhib 87.7 (no result: Mdm2 MdmX PPI)
O=C1N=c2ccccc2=C1c1sc(=S)n(-c2ccc(O)cc2)c1O	GRIN3A LBD mod 29.0
Cc1ccc(C(=O)CC(=O)c2cc(Cl)ccc2O)cc1	GRIN3A LBD mod 10.6 (no result: CSC inhib)
CCCCNS(=O)(=O)c1ccc(NC(=O)C2CCCO2)cc1 (stereo unspecified)	GRIN3A LBD mod 12
CC[C@]12c3[nH]c4cc(-c5ccco5)ccc4c3CCN1C(=O)[C@@H](CC(=O)NCCCOC)C[C@@H]2C(=O)N1CCN(C(=O)c2ccco2)CC1	none (no result: CSC inhib, Beta cell apopt)
CCOC(=O)c1cnc(-n2nc(C)cc2C)nc1NNc1ncc(-c2ccccc2)cn1	Beta cell apopt 96.4 (no result: MPTP block)
Fc1ccc2[nH]c3c(c2c1)CN(C(=S)NCc1ccccc1)CC3	GRIN3A LBD mod 29.1
NNc1nc(-c2ccccc2)cc(-c2ccccc2)n1	CSC inhib 80
Cc1ccc(N(C(=O)c2csnn2)C(C(=O)NCc2ccccc2)c2cccnc2)cc1 (stereo unspecified)	none (no result: CSC inhib)
N#Cc1cc(-c2ccccc2)cn(Cc2c(Cl)cccc2Cl)c1=O	GRIN3A LBD mod 11.2
COc1cccc(OC)c1NC(=O)CN(C)S(=O)(=O)c1ccc2c(c1)OCCO2	none
CCOc1ccc(OCc2ccc(C(=O)Nc3cccnc3)cc2)cc1	none
Oc1ccc(C=NNc2nc3ccccc3s2)c(O)c1	GRIN3A LBD mod 38 (no result: CSC inhib, Beta cell apopt, Mdm2 MdmX PPI)
Cc1cc(C(=O)NCC(=O)OCC(=O)NCC2CCCO2)ccc1[N+](=O)[O-] (stereo unspecified)	none
COc1ccc(Nc2cc(C)nc(N)n2)cc1	none
CC(=O)Nc1ccc(NC(=O)CSc2ncc(C(=O)Nc3ccc(F)cc3)c(=O)n2C)cc1	none
NC(=O)CC(NC(=O)c1ccc(Br)cc1)c1ccc(N2CCN(c3ccccc3)CC2)c([N+](=O)[O-])c1 (stereo unspecified)	none (no result: Beta cell apopt)
S=C(NCc1ccccn1)NN=Cc1ccccn1	Gli-Sufu antag 74 (no result: CSC inhib, Beta cell apopt, Mdm2 MdmX PPI)
CCCCN1C(=O)C(CC(=O)NC2CCCCC2)CC(C(=O)N(C(C)C)C(C)C)=C1C (stereo unspecified)	none (no result: Gli-Sufu antag, GRIN3A LBD mod, CSC inhib, Beta cell apopt, Mdm2 MdmX PPI)
O=[N+]([O-])c1cccc(N(CC(O)CN2CCCC2)S(=O)(=O)c2ccccc2)c1 (stereo unspecified)	none (no result: Beta cell apopt)
CN1C(=O)S/C(=C\c2ccccc2OCc2ccc(C(=O)O)cc2)C1=O	none
COc1ccc(C(=O)Nc2ccc(N3CCCCC3)cc2)cc1Br	GRIN3A LBD mod 10
COC(=O)CN1C(=S)N(c2ccc(F)cc2)C(=O)C1CC(=O)Nc1ccc(F)cc1 (stereo unspecified)	none
COc1ccc(C)cc1NC(=O)CSc1nnnn1Cc1ccccc1	GRIN3A LBD mod 14.5
COc1ccc(NS(=O)(=O)c2ccc(O)c(NC(=O)c3cc4c(C)nn(-c5ccc(F)cc5)c4s3)c2)cc1	GRIN3A LBD mod 30.6, CSC inhib 113.9
CC(C)NC(=O)C1(C)CSCC(=O)N1Cc1cccc(F)c1 (stereo unspecified)	none (no result: Gli-Sufu antag, GRIN3A LBD mod, CSC inhib, Beta cell apopt, Mdm2 MdmX PPI)
C=CCN1C(=O)c2ccc(C(=O)N3CCN(S(=O)(=O)c4cccc(F)c4)CC3)cc2C1=O	none
CC(=O)c1cccc(NC(=O)Nc2ccc3c(c2)OCO3)c1	GRIN3A LBD mod 12.9
CCOC(=O)C1(C)CCCN(C(=O)c2cccc(C(F)(F)F)c2)C1 (stereo unspecified)	none (no result: Gli-Sufu antag, GRIN3A LBD mod, CSC inhib, Beta cell apopt, Mdm2 MdmX PPI)
Cc1ccc(S(=O)(=O)N(C)c2ccc(OCc3cccc(C)c3)cc2)cc1	CSC inhib 77
N#Cc1cc(-c2ccccc2)nc(NN)n1	none
Cc1ccc(C(=O)NC(=C(Cl)Cl)S(=O)(=O)c2ccccc2)cc1	CSC inhib 98
C=CCn1c(CNc2ccccc2)nnc1SCC(=O)N/N=C/c1ccc(O)cc1O	CSC inhib 86.2
O=C(Nc1cccc(-c2csc(-c3ccccc3)n2)c1)c1cccs1	GRIN3A LBD mod 23.9, CSC inhib 192.0
Cc1ccc(/C=N/NC(=O)CCCOc2ccc(Cl)cc2Cl)cc1	GRIN3A LBD mod 12
COc1ccc(NC(=O)CC(C)CC(=O)NCc2ccc(F)cc2)c(OC)c1 (stereo unspecified)	none
CS(=O)(=O)c1ccc(C(=O)Nc2cccc(-c3nc4ccccc4[nH]3)c2)cc1	GRIN3A LBD mod 12.9
Cc1ccc(OCc2nnc(SCC(=O)N3CCOCC3)n2C)cc1	GRIN3A LBD mod 16
COc1ccc(-c2nc(SCC(=O)Nc3nccs3)c(-c3ccc(Cl)cc3)[nH]2)cc1	GRIN3A LBD mod 15
Cc1ccsc1/C=N/Nc1nc2ccccc2s1	GRIN3A LBD mod 24
CC(OC(=O)c1cc(S(=O)(=O)N(C)c2ccccc2)ccc1Cl)C(=O)Nc1ccc2c(c1)OCCO2 (stereo unspecified)	none (no result: Beta cell apopt)
CCn1c(C)nc2cc(C(=O)OC(C(F)(F)C(F)F)C(F)(F)C(F)F)ccc21	Beta cell apopt 104
COc1ccc(CCNC(=O)Cc2ccc([N+](=O)[O-])cc2)cc1OC	none
